# AmpC inh detg – blocks E. coli AmpC beta-lactamase in detergent assay; AmpC hydrolysis of nitrocefin, absorbance 480 nm, 0.01% Triton; 370,000 compounds, 0.041% hits; Potency, µM (series often up to 114 µM), without a hit: at the top dose activity change, negative = inhibition, usual class: inhibitors;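 further: 0% = no-compound wells and -100% = no-enzyme wells; nearly all actives have a fitted effect of over 25% in size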
# Target sequence (P00811 whole entry, looked up): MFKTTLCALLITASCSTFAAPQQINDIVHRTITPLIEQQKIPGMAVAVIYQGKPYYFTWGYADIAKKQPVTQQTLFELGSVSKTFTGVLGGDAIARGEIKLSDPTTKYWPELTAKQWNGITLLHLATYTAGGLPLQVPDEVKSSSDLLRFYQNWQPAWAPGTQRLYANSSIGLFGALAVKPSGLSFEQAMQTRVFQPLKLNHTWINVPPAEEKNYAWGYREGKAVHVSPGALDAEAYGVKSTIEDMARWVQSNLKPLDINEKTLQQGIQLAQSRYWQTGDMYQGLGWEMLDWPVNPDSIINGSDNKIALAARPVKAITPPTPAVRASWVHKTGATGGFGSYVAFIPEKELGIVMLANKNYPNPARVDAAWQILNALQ
#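 20 mM phosphate pH 7.0 + 0.01% (detergent screen) or 0.0001% Triton X-100; 5.3 nM AmpC reagent; cpd preinc 15 min RT; nitrocefin (800 uM stock) to start; A480 q20 s × 4 min; Activity was normalised to no-enzyme and no-compound control wells.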
# SARS PLP yeast – SARS-CoV PLP inhibition in yeast; S. cerevisiae expressing SARS-CoV PLpro, growth rescue; Potency, µM (highest dose often 32.9 µM), inactives show at the highest dose activity, positive = growth rescue, usual class: activators; 330,000 compounds, 0.19% hits; AID 485353; calls by dose curve; further: 0% is about no effect; nearly all actives have a fitted effect of over 55% in size
# NS1 inh – blocks influenza NS1 protein function; 270,000 compounds, 0.4% hits; Potency, µM (series often up to 46.1 µM), without a hit: at the top dose activity, positive = more growth; AID 2326; calls by dose curve; further: actives are rising curves; nearly all actives have a fitted effect of over 50% in size
#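 In this qHTS, NS1 from influenza A is expressed in budding yeast, where it slows growth. Cells are switched from glucose to 2% galactose medium (pH 6.0, -URA), treated with compound, and growth recovery is read at OD600.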
# AmpC no deterg – AmpC beta-lactamase inhibition without detergent | P00811 | AmpC nitrocefin hydrolysis, absorbance 480 nm, 0.0001% Triton | Potency, µM (series often up to 57.1 µM), for the others: at the top dose activity change, negative = inhibition, usual class: inhibitors | 330,000 compounds, 0.52% hits | AID 485341;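 further: plate controls were no compound for no effect and no enzyme for full effect; nearly all actives have a fitted effect of over 20% in size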
#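 AmpC (5.3 nM in the dispensed reagent) in 20 mM phosphate pH 7.0 with 0.01% (detergent screen) or 0.0001% Triton X-100 was preincubated with compounds for 15 min at room temperature. Nitrocefin was then added from an 800 uM solution, and hydrolysis was followed at 480 nm.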
# Giardia FBPA inh-1 – blocks Giardia fructose-bisphosphate aldolase activity. A8B2U2. purified Giardia FBPA. Potency, µM (titrated, usually from 59.6 µM), for the others: top-dose activity, negative = inhibition, most hits filed as inhibitors. 290,000 compounds, 0.71% hits. AID 2451; further: on the % scale 0 is the no-effect control and ±100 the full control effect; nearly all actives have a fitted effect of over 55% in size
# Target sequence (A8B2U2 whole entry, looked up): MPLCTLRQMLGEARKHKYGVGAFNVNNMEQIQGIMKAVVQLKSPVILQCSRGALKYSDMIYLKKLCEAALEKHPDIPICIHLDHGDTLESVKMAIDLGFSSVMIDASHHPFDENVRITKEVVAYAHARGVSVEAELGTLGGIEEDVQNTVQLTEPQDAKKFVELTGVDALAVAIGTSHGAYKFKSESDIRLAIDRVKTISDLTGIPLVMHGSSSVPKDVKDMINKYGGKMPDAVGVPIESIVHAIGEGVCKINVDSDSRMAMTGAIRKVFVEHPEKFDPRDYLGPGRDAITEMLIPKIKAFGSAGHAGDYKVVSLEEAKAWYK
#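 40 nM FBPA preincubated 10 min at RT with compound (up to 57.5 uM final), then substrate plus GAPDH/TPI/NAD/arsenate coupling and diaphorase/resazurin added. Fluorescence read after 20 min at RT, 525/598 nm.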
# Giardia growth – blocks growth of Giardia lamblia trophozoites. shares compounds with Giardia FBPA inh-1. Giardia lamblia trophozoite growth inhibition. Potency, µM (doses to about 57.5 µM), without a hit: top-dose activity change, negative = inhibition, most hits filed as inhibitors. 1,500 compounds, 5% hits. AID 2785;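 further: trophozoites exposed to compound for 48 h at 37 °C; on the % scale 0 is the no-effect control and ±100 the full control effect; nearly all actives have a fitted effect of over 70% in size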
# Mammal cell tox – toxic to mammalian cells in Giardia aldolase counter-screen; shares compounds with Giardia FBPA inh-1; mammalian cell viability counter-screen, qHTS; Potency, µM (titrated, usually from 57.5 µM), inactives show at the top dose viability change, negative = toxicity, actives largely listed as inhibitors; 1,500 compounds, 4% hits;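 further: Chinese hamster ovary cells used as mammalian cytotoxicity surrogate; viability measured as cellular ATP by luminescence; compound exposure lasted 48 h before reading; on the % scale 0 is the no-effect control and ±100 the full control effect; nearly all actives have a fitted effect of over 60% in size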
# Giardia FBPA inh-2 – confirmation of Giardia fructose-bisphosphate aldolase inhibitors. shares compounds with Giardia FBPA inh-1. purified Giardia aldolase enzyme activity, qHTS. Potency, µM (series often up to 57.5 µM), inactives show at the top dose activity change, negative = inhibition, usual class: inhibitors. 1,500 compounds, 5% hits. AID 2787; further: on the % scale 0 is the no-effect control and ±100 the full control effect; nearly all actives have a fitted effect of over 45% in size
# Rabbit FBPA inh – selectivity test for Giardia aldolase inhibitors: rabbit aldolase. shares compounds with Giardia FBPA inh-1. Rabbit muscle FBPA enzyme inhibition, selectivity counter-screen. Potency, µM (doses to about 57.5 µM), for the others: at the highest dose activity, negative = inhibition, hits mostly inhibitors. 1,500 compounds, 4% hits. AID 2794; further: on the % scale 0 is the no-effect control and ±100 the full control effect; nearly all actives have a fitted effect of over 60% in size
# GAPDH coupling – counter-screen for Giardia aldolase inhibitors: GAPDH coupling enzyme | AID 2795 | shares compounds with Giardia FBPA inh-1 | Potency, µM (top dose mostly 57.5 µM), without a hit: at the highest dose activity change, negative = inhibition, most hits filed as inhibitors | 1,500 compounds, 6% hits | GAPDH coupling enzyme counterscreen, biochemical, qHTS; further: on the % scale 0 is the no-effect control and ±100 the full control effect; nearly all actives have a fitted effect of over 55% in size
# Starred values were filed as active, the others as inactive; ? = inconclusive; . = not tested or not shown; ! = not active in a repeat; [ ] = another dose, or the depositor's remark. Compounds with a hit are over-represented: about 1.4% of the library has one in this group of screens. Unless noted, the call rests on the fitted dose curve; in most records, active means well fitted curve in the direction sought with a large enough effect; inconclusive means small, poorly fitted or top-dose-only effect, or another doubt; inactive means no such curve, though single readings can be large; an effect the other way counts as inactive or inconclusive. Potency means the concentration at half of the fitted maximal effect.
SMILES,AmpC inh detg,SARS PLP yeast,NS1 inh,AmpC no deterg,Giardia FBPA inh-1,Giardia growth,Mammal cell tox,Giardia FBPA inh-2,Rabbit FBPA inh,GAPDH coupling
Clc1ccccc1-c1nnc2sc(-c3ccncc3)nn12,-13%,-5%,4%,-14%,3%,.,.,.,.,.
O=C(NCc1cccc(C(F)(F)F)c1)c1cccc(S(=O)(=O)NCc2ccccc2)c1,-12%,1%,9%,-2%,-2%,.,.,.,.,.
COc1cc(C(=O)NC(=S)N2CCCCCC2)cc(OC)c1OC,-11%,1%,.,-11%,16µM*,?,-6%,-3%,3%,10%
Cc1ccsc1/C=N/NC(=O)c1cccc(S(=O)(=O)Nc2ccccc2Cl)c1,-12%,1%,-12%,-27%,?,.,.,.,.,.
O=C(O)CC(Sc1n[nH]c(=S)s1)C(=O)O (stereo not given),1%,1%,7%,9%,4.5µM*,15%[38.3 µM],?,?,?,?
S=c1[nH]nc(-c2ccn[nH]2)n1-c1ccccc1Cl,8%,-1%,1%,-26%,20µM*,45µM*,-11%,0%,-1%,5%
Cc1nn(C)c2c1c(C(F)(F)F)cc(=O)n2CC(=O)N1CCCCC1C (stereo not given),0%,.,.,.,.,.,.,.,.,.
CCOC(=O)CSC1=C(C#N)C(C)C2=C(CCCC2=O)N1 (stereo not given),-6%,5%,20%,-13%,16µM*,-12%[10.4 µM],-12%,-8%,1%,6%
COc1cccc(OCc2nn[nH]n2)c1,-8%,2%,12%,-20%,?,.,.,.,.,.
S=c1nc[nH]c2c1ncn2C1CCCO1 (stereo not given),-13%,2%,1%,-17%,2.5µM*,17%[38.3 µM],32µM*,-4%,-5%,-5%
COc1ccc(C(=O)Nc2cc(C)nn2-c2nc3ccccc3[nH]2)c(OC)c1,4%,1%,-5%,-17%,18µM*,0%,?,1%,6%,-3%
C/C(=N\NS(=O)(=O)c1ccc([N+](=O)[O-])cc1)c1cccs1,3%,-5%,.,-16%,16%,.,.,.,.,.
CCOC(=O)N1CCN(Cc2ccccn2)CC1,-2%,.,4%,.,14µM*,33%,-10%,0%,3%,6%
NC(=S)Nc1nc2ccccc2s1,-6%,0%,.,-39%,5.6µM*,-6%[38.3 µM],?,6%,10%,-13%
O=C(O)COc1ccccc1C(Nc1cccnc1)c1cc(Cl)c2cccnc2c1O (stereo not given),-10%,?,.,60%,18µM*,30%,11%,-16%,-6%,3%
O=C(NC1CCCCCC1)c1cccc(COCC(F)(F)F)c1,-14%,-2%,0%,-18%,3%,.,.,.,.,.
Cc1ccc2oc(=O)c(/C=C(\O)C(C)(C)C)nc2c1,-11%,-5%,.,-25%,-25%,.,.,.,.,.
CS(=O)(=O)c1ccc2nc(NC(=O)CN3CCOCC3)sc2c1,-3%,3%,9%,-8%,4.5µM*,?,-4%,2%,6%,3%
CCOc1ccc(C(Nc2cccnc2)c2cc(Cl)c3cccnc3c2O)cc1 (stereo not given),-4%,-6%,13%,10%,?,.,.,.,.,.
CNC(=S)N(C)CCc1cc2c(c(OC)c1C=C1C(=O)NC(=O)NC1=O)OCO2,-1%,0%,-1%,-17%,7.1µM*,-9%[38.3 µM],-6%,-9%,1%,3%
Cc1ccc(-n2c(=O)c3c(c4cc(C)ccc4n3C)n(CC(=O)NCc3ccccc3)c2=O)cc1,-8%,.,.,.,.,.,.,.,.,.
Cc1ccc2c3c(cccc13)-c1ccccc1C2=O,?,-25%,-7%,-20%,1%,.,.,.,.,.
COc1ccccc1N1CCN(CC(=O)Nc2nc(C)c(C(=O)N(C)C)s2)CC1,-5%,-4%,7%,2%,11µM*,9%,4%,-3%,14%,-16%
O=C(O)c1[nH]c(=O)[nH]c(=O)c1F,1%,1%,-1%,-8%,20µM*,27%,-6%,5%,6%,10%
COCC(=O)Nc1nc2ccccc2s1,0%,.,-3%,.,9%,.,.,.,.,.
SMILES,AmpC inh detg,SARS PLP yeast,NS1 inh,AmpC no deterg,Giardia FBPA inh-1,Giardia growth,Mammal cell tox,Giardia FBPA inh-2,Rabbit FBPA inh,GAPDH coupling
COC(=O)c1ccc(OCc2nn[nH]n2)cc1,4%,-2%,-7%,-15%,32µM*,21%,19%,14%,12%,14%
Cc1nc(NC(=O)CN2CCCCC2)sc1C(=O)N(C)C,11%,1%,16%,11%,3.2µM*,-7%[38.3 µM],4%,-9%,8%,-5%
CCCS(=O)(=O)N1CCN(Cc2ccncc2)CC1,?,3%,-3%,-33%,-25%,.,.,.,.,.
CC(NC(=O)C1CCCN(S(=O)(=O)c2cnc[nH]2)C1)c1ccccc1 (stereo not given),?,3%,4%,-12%,2%,.,.,.,.,.
COc1ccc2ccccc2c1CNCCCN1CCOCC1,5%,15%,1%,-4%,-11%,.,.,.,.,.
C/C=C1/CC(C)C(C)(O)C(=O)OCC2CCN3CCC(OC1=O)C23 (stereo not given),-4%,1%,0%,98%,-1%,.,.,.,.,.
Cc1cccnc1NC(=O)CNC(=O)c1cccs1,0%,0%,.,-12%,.,.,.,.,.,.
Cc1c(Cl)cccc1-n1ccnc1SCC(=O)O,?,-9%,3%,11%,4%,.,.,.,.,.
COc1ccc(C(=O)NC(NC(=O)c2ccc(OC)cc2)c2ccccc2F)cc1,-3%,0%,-1%,-32%,2%,.,.,.,.,.
CCc1nnc(NC(=O)CN2CCN(c3ccccc3OC)CC2)s1,-3%,0%,-3%,8%,-27%,.,.,.,.,.
COc1ccc2c(c1)-c1nc(/N=C/c3cccc(OC)c3O)sc1CC2,-9%,-48%,-64%,-7%,1.4µM*,-28%[38.3 µM],-2%,?,?,?
